Screening data from PubChem BioAssay.
Most compounds without a hit are left out; they make up all but 1.9% or so of the library.
Cardio protect: myocardial damage modulation in H9c2 cells; 360,000 tested, 0.63% active; AID 588492; protection from H2O2 cell death, % at 20 µM; H9c2 cardiomyocytes, H2O2 injury protection, ATPLite, 2 h;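 active = compounds giving at least 50% protection of heart cells from peroxide-induced death in the single-dose screen, raw or plate-pattern-corrected value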;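 also: 0% = DMSO wells with peroxide and 100% = DMSO wells without peroxide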
PP1 inh: counter-screen for PP5 inhibitors: inhibitors of human PP1-alpha. P62136. purified PP1alpha, OMFP fluorescence. inhibition, % at 6.7 µM. 320,000 tested, 0.9% active. AID 2235;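 active = inhibition above the mean inhibition of all tested compounds plus 3 SD, computed separately for each screening campaign, cut at about 15% in these data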
PP5 inh: inhibitors of human protein phosphatase 5 (PP5). purified PP5c, OMFP substrate fluorescence. 320,000 tested, 0.18% active. inhibition, % at 6.7 µM. P53041;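 active = inhibition above the campaign's mean inhibition across all tested compounds plus 3 SD, cut at about 9.5% in these data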;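 also: 0% = DMSO only and 100% = 100 µM cantharidin control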
ATG4B inh: ATG4B (human) cysteine protease inhibition | Q9Y4P1 | ATG4B cleavage of LC3-PLA2, NBD-HPC fluorescence, 1 h | inhibition, % at 8.33 µM | 340,000 tested, 0.51% active; in the data active = inhibition above about 40%
Target sequence (Q9Y4P1 whole entry, looked up): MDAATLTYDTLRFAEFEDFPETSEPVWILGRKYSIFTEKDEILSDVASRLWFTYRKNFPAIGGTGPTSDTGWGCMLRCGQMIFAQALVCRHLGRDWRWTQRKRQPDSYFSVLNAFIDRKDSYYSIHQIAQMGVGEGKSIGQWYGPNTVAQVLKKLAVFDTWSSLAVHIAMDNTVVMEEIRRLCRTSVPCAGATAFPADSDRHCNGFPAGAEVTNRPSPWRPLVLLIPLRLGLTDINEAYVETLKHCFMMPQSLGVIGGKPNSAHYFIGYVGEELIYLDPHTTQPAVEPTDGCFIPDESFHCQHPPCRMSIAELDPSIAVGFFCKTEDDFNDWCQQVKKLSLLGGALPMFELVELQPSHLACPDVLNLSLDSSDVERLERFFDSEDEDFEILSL
Numbers without * were called inactive; . = no result given.

SMILES | Cardio protect | PP1 inh | PP5 inh | ATG4B inh
CN(CC(=O)Nc1sc2c(c1C#N)CCCCC2)Cc1nc2ccccc2c(=O)[nH]1 | 9.6 | 15.3* | 1.1 | -1.0
COc1ccc(-c2ccc(-c3nc4c(c(=O)[nH]c(=O)n4Cc4ccccc4)n3C)o2)c([N+](=O)[O-])c1 | 0.8 | -2.1 | 0.3 | 0.1
O=C(Nc1ccc(Cl)cc1)[C@@H]1[C@@H]2C(=O)N(c3ccc4ccccc4c3)C(=O)[C@@H]2[C@H]2C=CC=NN21 | -6.7 | 15.2* | 2.1 | 5.8
CC(C)CC(=O)O/N=C1\C(=O)N(Cc2ccc(Cl)cc2)c2ccc([N+](=O)[O-])cc21 | . | 16.6* | 2.5 | .
C[C@H](CO)N1C[C@H](C)[C@@H](CN(C)S(=O)(=O)c2cn(C)cn2)Oc2c(NS(=O)(=O)c3ccc(F)cc3)cccc2C1=O | 10.3 | . | . | 5.1
CC(=NOC(=O)c1ccc(I)cc1)c1nccs1 | -9.0 | . | . | .
O=C(CCC1CCCC1)Nc1cc(C(F)(F)F)ccc1N1CCOCC1 | -9.8 | 17.0* | 2.6 | 4.2
Cc1ccc(-n2nc(C)c(C(=O)Nc3cccc(C(=O)NC4CC4)c3)n2)c(C)c1 | -0.7 | 2.5 | 6.5 | 0.3
COc1ccc(OC)c(NC(=O)CSc2nnc(-c3ccco3)n2-c2ccccc2)c1 | 4.1 | -3.9 | 2.7 | -3.4
CCOc1ccccc1N(C)S(=O)(=O)c1ccc2c(c1)N(C(C)=O)CCO2 | -0.7 | 1.6 | -0.9 | -5.9
C[C@H](CO)N1C[C@H](C)[C@@H](CN(C)CC2CC2)Oc2c(NC(=O)Cc3ccccc3)cccc2C1=O | 6.1 | . | . | -6.3
COc1ccc(OC)c(C2C(C(=O)c3ccco3)=C(O)C(=O)N2CC2CCCO2)c1 (centres undefined) | 3.9 | 0.3 | 1.9 | -5.5
Cc1ccc2ccc(C(Nc3cccc(C(F)(F)F)c3)c3cccnc3)c(O)c2n1 (centres undefined) | 83.6* | -1.9 | -0.7 | -2.6
COc1ccc2c(c1)C(=O)C1NC(=O)NC(=O)C1(Br)N2 (centres undefined) | 9.3 | . | . | -4.0
Cc1ccc(C)c(NC(=O)C(Sc2ncnc3ccccc23)c2ccccc2)c1 (centres undefined) | 54.8* | 0.8 | 1.4 | -3.1
CNC(=S)N/N=C/c1cc(Br)cc(Br)c1O | 43.7 | 1.6 | 1.1 | -0.8
CCOC(=O)c1[nH]cnc1N=Nc1c(O)ccc2ccccc12 | 64.7* | 0.5 | 1.3 | -16.1
CC(C)n1c(SCC(=O)Nc2ccccc2N2CCOCC2)nc2c1c(=O)n(C)c(=O)n2C | 34.5 | -3.7 | 0.5 | -17.4
O=c1c2cccc3c2c(nn1CN1CCOCC1)-c1ccccc1-3 | 75.4* | 1.6 | -0.3 | -17.6
CCOC(=O)CNc1nc(C(C)(C)C)nc2c1nnn2Cc1ccccc1 | -12.9 | 3.6 | 6.9 | -1.5
COc1cc(/C=N/NC(=O)c2cccnc2)ccc1OCC(=O)Nc1ccc(C)cc1 | 19.2 | 0.7 | 1.5 | 5.1
NC(N)=NS(=O)(=O)c1ccc(NC(=S)NC(=O)c2sc3ccccc3c2Cl)cc1 | -4.3 | 15.9* | 1.4 | -2.2
O=C(CSc1nc(O)cc(=O)n1-c1ccccc1)Nc1nc2ccccc2s1 | 6.0 | 6.7 | -0.2 | -3.9
CCN(CC(=O)Nc1ccc(NC(C)=O)cc1)C(=O)c1ccc(=O)[nH]c1 | -3.5 | -0.9 | -0.6 | 3.3
CN1OC[C@@H]2CN(C(=O)CCc3ccccc3)[C@H](c3cccc(-c4ccc(C#N)cc4)c3)C[C@@H]21 | 16.2 | . | . | 1.3
SMILES | Cardio protect | PP1 inh | PP5 inh | ATG4B inh
CC(=O)O/N=C1\C(=O)N(Cc2ccc(C)cc2)c2ccccc21 | -1.5 | . | . | 1.1
c1ccc(-c2cnnc(-c3ccccn3)n2)cc1 | -2.2 | 2.8 | 1.2 | -3.6
C[C@@H]1CN([C@@H](C)CO)C(=O)CCCn2nncc2CO[C@@H]1CN(C)S(=O)(=O)c1ccc2ccccc2c1 | 3.7 | . | . | .
Cc1ccc2cc(C#N)c(N3CCN(C(=O)c4cccs4)CC3)nc2c1 | 57.7* | -6.5 | 1.4 | 1.8
Cc1sc(NC(=O)c2ccc(=O)n(C)n2)nc1-c1ccccc1 | -10.3 | -2.1 | -0.3 | -7.4
CCOc1ccc(NC(=O)c2ccc3c(c2)S(=O)(=O)N=C2CCCCCN23)cc1 | -2.2 | . | . | .
CCn1c(SCC(=O)Nc2ccccc2N2CCCCC2)nc2c1c(=O)n(C)c(=O)n2C | 61.7* | -7.3 | 2.8 | -3.7
CCC(C)(C)n1nnnc1C(C(C)C)N(Cc1ccco1)Cc1cc2cc3c(cc2[nH]c1=O)OCO3 (centres undefined) | 5.2 | 1.5 | 1.4 | 1.1
Cc1ccc(C)c(N=Cc2cc3c(cc2[N+](=O)[O-])OCO3)c1 | 62.7* | 1.7 | 1.5 | 2.0
O=[N+]([O-])c1cc(C(F)(F)F)ccc1N1CCC(O)CC1 | -3.2 | -0.5 | 1.3 | -6.0
Cc1[nH]n(-c2ccccc2)c(=O)c1C=Nc1ccc2[nH]c(=O)[nH]c2c1 | 55.0* | 5.5 | 0.0 | -11.5
C=CCNc1nc(-c2ccccn2)nnc1-c1ccccc1 | 73.0* | 2.9 | 0.2 | -3.2
